# This is a sample that favours compounds with a hit; in the whole collection about 3.1% have one here.
# TRb-SRC2 inh: disrupts binding of human TR beta to SRC2. P10828. TRbeta-SRC2 peptide binding, fluorescence polarization; receptor liganded with 1 µM T3. Potency, µM (top dose mostly 106 µM), for inactives: at the top dose activity change, negative = inhibition, most hits filed as inhibitors. 0.065% of 280,000 active. AID 1469;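 also: plate controls were bound peptide for no effect and peptide without receptor for full effect; nearly all actives have a fitted effect of over 50% in size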
# Target sequence (P10828 whole entry, looked up): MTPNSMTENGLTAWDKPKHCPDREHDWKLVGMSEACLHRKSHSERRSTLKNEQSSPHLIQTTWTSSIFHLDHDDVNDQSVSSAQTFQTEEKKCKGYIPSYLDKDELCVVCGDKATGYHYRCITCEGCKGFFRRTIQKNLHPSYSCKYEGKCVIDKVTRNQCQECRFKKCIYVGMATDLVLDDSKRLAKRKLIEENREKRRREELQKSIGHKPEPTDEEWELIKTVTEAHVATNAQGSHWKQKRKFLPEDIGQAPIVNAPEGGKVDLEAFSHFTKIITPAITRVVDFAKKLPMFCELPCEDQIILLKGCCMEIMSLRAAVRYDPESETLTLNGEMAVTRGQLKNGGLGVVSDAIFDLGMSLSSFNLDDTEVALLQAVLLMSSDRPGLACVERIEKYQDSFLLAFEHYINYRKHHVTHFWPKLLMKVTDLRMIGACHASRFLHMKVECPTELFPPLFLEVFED
#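 Fluorescence polarization of 20 nM Texas Red SRC2 peptide (20-aa NR interaction domain) bound to 0.6 uM human TRb ligand-binding domain, with 1 uM T3, after 5 hr at ambient temperature; inhibition seen as decreased polarization.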
# Tau fibril FP: blocks human tau fibril formation measured by polarization; P10636; 0.39% of 280,000 active; K18 P301L tau heparin fibrillization, Alexa594 FP, 6 h; Potency, µM (titrated, usually from 57.7 µM), for inactives: at the top dose activity, negative = inhibition, hits mostly inhibitors; AID 1468; also: nearly all actives have a fitted effect of over 55% in size
# Target sequence (P10636 561-689 P618L limits assumed): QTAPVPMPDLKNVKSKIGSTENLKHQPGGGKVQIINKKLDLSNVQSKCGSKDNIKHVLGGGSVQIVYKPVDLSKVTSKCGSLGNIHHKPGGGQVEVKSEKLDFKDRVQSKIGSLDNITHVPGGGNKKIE
#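 Read-out: fluorescence polarization of Alexa 594-labeled tau (0.24 uM), 555 nm excitation, 632 nm emission. Mixtures held 15 uM unlabeled K18 P301L, compound and 20 uM heparin, pH 7 acetate buffer, incubated 6 hr at 37 C.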
# Tau ThT inhib: blocks human tau fibril formation measured by thioflavin T. recombinant tau K18 P301L, heparin-induced fibrillization, ThT fluorescence. Potency, µM (doses to about 57.4 µM), without a hit: at the top dose activity, negative = inhibition, hits mostly inhibitors. 2.1% of 270,000 active. AID 1460; also: nearly all actives have a fitted effect of over 55% in size
#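 Heparin-induced fibrillization of the P301L-mutant K18 repeat-domain fragment of human tau was followed by ThT binding in quantitative high-throughput format.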
# TexasRed fluor: alters Texas Red total fluorescence, flagging assay interference; TRb/SRC2 Texas Red total fluorescence interference; Potency, µM (series often up to 106 µM), without a hit: at the top dose fluorescence change, negative = quenching; 0.29% of 280,000 active; AID 1479; active = well fitted curve in either direction with a large enough effect; inconclusive = small, poorly fitted or top-dose-only effect
#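 Human TRβ ligand-binding domain (0.6 uM) and Texas Red SRC2 peptide (20 nM) in Tris buffer with 1 uM T3 and 5% DMSO were incubated with pinned compound for 5 hr at ambient temperature. Total fluorescence was computed as S + 2P (555/632 nm).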
# Tau fluor counter: counter-screen for tau fibril formation inhibitors; tau K18 P301L Alexa594 fluorescence, heparin fibrillization; Potency, µM (highest dose often 57.7 µM), without a hit: top-dose activity change, negative = decrease; 0.93% of 280,000 active; also: nearly all actives have a fitted effect of over 55% in size
#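 Human tau K18 P301L (15 uM unlabeled, 0.24 uM Alexa 594-labeled) in 100 mM sodium acetate pH 7 with 20 uM heparin, 6 hr at 37 C. ThT 30 uM added, 1 hr ambient; Alexa 594 FP and total fluorescence read at 555/632 nm.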
# Numbers without * were called inactive; ? = inconclusive; / = not tested or not shown; [ ] = dose if it differs, or a comment. Unless noted, calls follow the shape of the dose curve; as a rule, active = well fitted curve in the direction sought with a large enough effect; inconclusive = small, poorly fitted or top-dose-only effect, or another doubt; inactive = no such curve, though single readings can be large; an effect the other way counts as inactive or inconclusive. Unless noted, % is scaled to controls: 0 for no effect and ±100 for the full control effect; potency is read from the fitted curve at half-maximal effect.
SMILES,TRb-SRC2 inh,Tau fibril FP,Tau ThT inhib,TexasRed fluor,Tau fluor counter
CCOc1ccc(-c2ccc(/C=C3/C(=N)N4C(C)=CSC4=NC3=O)o2)c([N+](=O)[O-])c1,?,14%,3.2µM*,79µM*[quencher],?
N#C/C(=C(/O)c1ccc([N+](=O)[O-])o1)c1nc2ccccc2[nH]1,-1%,5%,7.1µM*,-2%,?
COc1cc(/C=C2\SC(c3ccc(C)cc3)=NC2=O)cc(OC)c1OC,-6%,?,14µM*,0%,-27%
CCCc1[nH]nc2c1C(c1ccc(OCCN3CCOCC3)c(OC)c1)C(C#N)=C(N)O2 (stereo not given),-4%,-2%,-14%,0%,-6%
COc1cc(Nc2ccccn2)cc(C(=O)Nc2cccc(C(F)(F)F)c2)c1,-7%,-13%,-17%,-3%,14µM*[quencher]
COc1ccc(/C=N/Nc2snc(SC)c2C#N)cc1OC,-1%,?,14µM*,-11%,11µM*[quencher]
CCCC(=O)Nc1ccc(-c2csc(N/N=C\c3ccncc3)n2)cc1,1%,?,/,-5%,16µM*[quencher]
O=C(NCCS(=O)(=O)N1CCN(c2ccc(F)cc2)CC1)c1cc(=O)c2ccccc2o1,0%,-5%,10%,-2%,-2%
Cc1[nH]c2ccccc2c1/C=N/NC(=O)c1cccc(S(=O)(=O)Nc2ccccc2Cl)c1,3%,?,?,-21%,11µM*[quencher]
FC(F)(F)c1ccc2c(c1)N1CCCC1CN2 (stereo not given),-11%,-7%,18µM*,-4%,?
O=C(Nc1cc(Cl)ccc1Cl)C1(c2cccs2)CCOCC1,-6%,-8%,-15%,-1%,-12%
O=C(Nc1cccc(Cl)c1)c1cc(-c2ccc3c(c2)OCO3)on1,-8%,?,?,6%,4%
O=C(Nc1ccc(N2CCCCC2)c(Cl)c1)c1ccc(N2CCOCC2)c([N+](=O)[O-])c1,-15%[53 µM],?,?,-4%[53 µM],?
Clc1cccc(Cl)c1/C=N\Nc1nccs1,10%,4%,5%,5%,0%
COc1cc(OC)c(C(=O)/C=C/c2ccccc2)c(O)c1O,-3%,5%,13µM*,-5%,-28%
N#C/C(=C\c1ccc(N2CCOCC2)o1)C(=O)NCCc1ccccc1,-9%,11%,8.9µM*,-1%,-27%
O=C(O)c1cccc(Nc2cc(Cl)c3nonc3c2[N+](=O)[O-])c1,6%,2%,3.5µM*,-4%,?
Cc1c(Cl)cccc1NS(=O)(=O)c1ccc2c(c1)C1C=CCC1C(c1ccc(C(=O)O)cc1)N2 (stereo not given),10%,?,25µM*,-12%,?
COc1ccc(N=C2S/C(=C\c3ccc(OCC(=O)O)cc3)C(=O)N2CCc2c[nH]c3ccccc23)cc1,-4%,?,7%,-5%,11%
COc1ccc(-c2nc(C)c(CCNC(=O)C(=O)Nc3ccccc3C#N)s2)cc1OC,-1%,-4%,?,1%,-9%
CCOC(=O)c1cccc(NC(=O)Cn2c(=O)c3cccn3c3ccccc32)c1,6%,13µM*,?,8%,?
CCCc1cc2c(OC(=O)CC)c(-c3ccc(C(=O)OCC)o3)c(=O)oc2cc1OC,4%,5%,25µM*,-10%,-27%
O=C1/C(=C\c2ccc(O)cc2)SC(=S)N1/N=C/c1ccc(O)cc1,5%,1%,5µM*,-3%,?
O=C(NCCN1CCN(c2cccc(Cl)c2)CC1)c1ccc(CSc2nc3ccncc3[nH]2)cc1,5%,?,?,0%,?
CCOc1ccccc1NC(=O)C(CC)n1c(C(=O)OC)cc2occc21 (stereo not given),-6%,-4%,-13%,2%,-28%
SMILES,TRb-SRC2 inh,Tau fibril FP,Tau ThT inhib,TexasRed fluor,Tau fluor counter
Cn1cc(C(=O)N/N=C/c2ccc(Br)c([N+](=O)[O-])c2)c2ccccc21,-2%,?,/,-2%,14µM*[quencher]
CCc1nnc(NC(=O)CSc2nc3c([nH]c4ccccc43)c(=O)n2-c2ccc(OC)cc2)s1,5%,-9%,5%,0%,-26%
S=C(NCc1ccncc1)Nc1ccc(Cl)cc1Cl,3%,-10%,1%,-2%,-3%
CC(C)=NNc1nc(-c2ccccc2)cs1,6%,-3%,1%,-1%,10%
Cn1cc(C(=O)N/N=C/C2=C(N3CCOCC3)C(=C\c3ccccc3)/CC2)ccc1=O,-11%,16%,?,2%,-12%
CCOC(=O)C1=C(C)NC2(O)c3ccccc3C(=O)C12O (stereo not given),0%,1%,2%,2%,4%
COc1cc2c(=O)n(CCc3ccccc3)c(=O)n(CC(=O)Nc3ccccc3)c2cc1OC,-7%,?,?,-1%,?
COc1ccccc1Nc1c2c(nc3ccc(NC(=O)c4ccc(OC)c(OC)c4)cc13)CCCC2,0%,-17%,25µM*,-2%,?
Cc1ccc(NC(=O)c2ccc(N/N=C/c3cccc(O)c3)c([N+](=O)[O-])c2)cc1,-3%,2%,1.6µM*,5%,?
Cc1c(N=C2C=CC(=O)c3ccccc32)c(=O)n(-c2ccccc2)n1C,-25%,7.9µM*,2.2µM*,-23%,4.5µM*[quencher]
C=C(C)C(=O)OCC(CC)(COC(=O)C(=C)C)COC(=O)C(=C)C,8%[201 µM],/,/,-1%[201 µM],/
COc1ccc(-c2noc(CC(=O)Nc3cc(OC)ccc3OC)n2)cc1,1%,-3%,?,-2%,?
NS(=O)(=O)c1ccc(Sc2nc3ccccc3s2)c([N+](=O)[O-])c1,1%,4%,/,-5%,?
CCc1ccc(NC(=O)C2CCCN2S(=O)(=O)c2ccc3c(c2)CCCC(=O)N3)cc1 (stereo not given),1%,0%,0%,0%,-9%
CCOc1cccc(CNc2ccc(O)cc2)c1OCc1ccccc1Cl,2%[11.2 µM],11µM*,28µM*,1%[11.2 µM],10µM*[quencher]
CCC(=O)Nc1ccccc1-c1nc2ccccc2n(Cc2cccc(Br)c2)c1=O,2%,6%,6%,-1%,8%
O=C1CN(C(=O)c2ccc(S(=O)(=O)N3CCCC3)cc2)C(c2ccccc2)c2cc(Cl)ccc2N1 (stereo not given),6%,3%,-16%,-2%,-21%
COc1cc(/C=C/C(=O)N2CCCC2)cc(OC)c1OC,-5%,1%,-6%,-1%,11%
CN1/C(=C/C=C(C#N)C#N)C=Cc2ccccc21,?,25µM*,?,?,?
CCc1ccc(NC(=O)Cn2c(=O)c3cccn3c3ccccc32)cc1,3%,20µM*,12%,?,?
O=C(c1ccc(CS(=O)(=O)c2c(Cl)cccc2Cl)o1)N1CCCC1,2%,3%,-8%,-7%,-13%
Cc1cccc(C2(c3cccc(C)c3)CC2C(=O)Nc2ccc([N+](=O)[O-])cc2O)c1 (stereo not given),0%,?,?,-1%,10µM*[quencher]
COc1ccc2c(c1OC)C[N+]1([O-])CCc3cc4c(cc3C1C2)OCO4 (stereo not given),-2%,-1%,2%,-3%,8%

# Source: PubChem
